This is part of a sample that, as a whole, favours compounds with a hit. Of some 83,000 tested, about 20% had one in any assay.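 In brief: 96-well plates, 48 h treatment, single concentration, percent growth endpoint.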 The source made the active and inactive calls. Rule for the calls: active = growth percent below 10; inactive = the rest.
Each compound was assayed on HL-60(TB) leukemia (assay: NCI-60 one-dose screen, 48 h (100 = growth as untreated, 0 = no growth, -100 = all killed)). Conditions: 10 µM unless noted.

Row | SMILES | growth
1 | S=c1ssnc1-c1cc2ccccc2o1 | 78% (inactive)
2 | COC(=O)/C=C1\SC(=Nc2ccc(C(F)(F)F)cc2)N(CCc2c[nH]c3ccccc23)C1=O | -55.4% (active)
3 | CC(C)c1nc(N(C)S(C)(=O)=O)nc(-c2ccc(F)cc2)c1/C=C/C(=O)C[C@@H](O)CC(=O)O | 106% (inactive)
4 | CN(C)N1C(=O)c2c(Cl)c(Cl)c(Cl)c(Cl)c2C1=O | 95.8% (inactive)
5 | C#CCC1(c2ccc(F)c(F)c2)NS(=O)(=O)c2ccccc21 (centres undefined) | 89.2% (inactive)
6 | CC1=CC(=O)C(C(C)=Nc2ccccc2Cl)C(=O)O1 (centres undefined) | 101% (inactive)
7 | COc1cc(/C=N/NC(=O)c2ccc(C(F)(F)F)nc2Nc2ccc(Cl)cc2C)ccc1O | 4.41% (active)
8 | CC1SC(c2ccccc2O)N(NC(=O)CCC(=O)c2nc3ncccc3[nH]2)C1=O (centres undefined) | 101% (inactive)
9 | CCOC(=O)C1=C(C)N=C2SC=C(c3ccccc3)N2[C@H]1c1cn[nH]c1-c1ccc(Cl)cc1 | 1.71% (active)
10 | COc1cc2c(cc1I)-c1c(cc(OC)c(OC)c1OC)CC[C@@H]2NC(C)=O | 6.93% (active)
11 | CCN(CC)CCOc1ccccc1-n1c(C)ccc1-c1ccccc1 | 22.4% (inactive)
12 | c1cc(OCCN2CCCCC2)cc(-c2n[nH]c3ccc(-c4ncn[nH]4)cc23)c1 | 39% (inactive)
13 | O=C(O)c1cn(C2CC2)c2cc(N3CCN(C(=O)CSc4nnc(-c5ccc(Cl)cc5)n4-c4ccccc4)CC3)c(F)cc2c1=O | 91.1% (inactive)
14 | CN1CCN(c2ccc(NC(=O)c3cncnc3Nc3ccc4c(ccn4Cc4cccc(F)c4)c3)cc2)CC1 | -54.3% (active)
